PubChem BioAssay AID1211 (NMMLSC, 2008)
Activity calls are given as the source filed them. How the calls were made is not given here.

Biological target: Estrogen receptor (Homo sapiens) (UniProt P03372)
Assay: displacement of fluorescent estrogen from ERalpha – cell-based, Cos7 ERalpha-GFP, flow cytometry, primary screen (AID 1211);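 further: 0% = DMSO vehicle wells and 100% = no E2-Alexa633 signal left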
Conditions: fluorescent ligand competition, stronger effect = higher value

Sequence of Estrogen receptor (Homo sapiens) (P03372 whole entry, looked up): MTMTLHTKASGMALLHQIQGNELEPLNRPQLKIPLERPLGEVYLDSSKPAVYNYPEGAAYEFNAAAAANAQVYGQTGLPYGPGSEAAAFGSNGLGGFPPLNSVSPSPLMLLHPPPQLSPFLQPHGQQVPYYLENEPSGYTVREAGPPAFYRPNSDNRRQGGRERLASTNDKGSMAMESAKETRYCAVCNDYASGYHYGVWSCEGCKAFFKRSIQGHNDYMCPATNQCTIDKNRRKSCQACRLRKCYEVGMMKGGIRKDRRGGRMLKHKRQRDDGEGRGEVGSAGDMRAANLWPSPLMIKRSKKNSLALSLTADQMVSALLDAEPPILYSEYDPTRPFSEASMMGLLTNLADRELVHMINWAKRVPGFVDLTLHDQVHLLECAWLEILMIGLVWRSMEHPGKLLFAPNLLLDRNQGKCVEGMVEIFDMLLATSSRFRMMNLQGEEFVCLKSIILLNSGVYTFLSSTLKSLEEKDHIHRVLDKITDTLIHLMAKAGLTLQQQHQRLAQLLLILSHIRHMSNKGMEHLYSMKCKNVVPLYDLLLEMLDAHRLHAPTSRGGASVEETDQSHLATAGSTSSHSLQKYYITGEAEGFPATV

Row | Compound | inhibition of ligand binding (at 10 µM) | inhibition of ligand binding (binding inhibition, at 0.1 µM) [%]
1 | O=C(O)c1cccc2c1NC(c1cccc([N+](=O)[O-])c1)C1CC(Sc3ccccc3[N+](=O)[O-])C(Cl)C21 (stereo not drawn) | 62% (inactive) | –
2 | O=C1C2CCN(CC2)C1Cc1ccc(O)cc1 (stereo not drawn) | 0% (inactive) | –
3 | NC(=O)c1ccc(N=Nc2c(O)[nH]c(=O)[nH]c2=O)cc1 | 28% (inactive) | 14
4 | O=C(O)c1ccc2c(c1)C1C(Cl)C(Sc3ccccc3[N+](=O)[O-])CC1C(c1cccc([N+](=O)[O-])c1)N2 (stereo not drawn) | 0% (inactive) | –
5 | COc1ccc2[nH]cc(CCN=C(N)N)c2c1 | 1% (inactive) | –
6 | COc1ccc(C2(CN)CCCC2)cc1OC | 2% (inactive) | –
7 | COc1cc2c(cc1OC)CC(C)(C)NC2 | 3% (inactive) | –
8 | C[C@H]1CCC[C@@H](O)CCC/C=C/c2cc(O)cc(O)c2C(=O)O1 | 67% (active) | 74
9 | COc1ccc(Cn2c(N)c(C(=O)NCc3ccco3)c3nc4ccccc4nc32)cc1 | 26% (inactive) | 45
10 | CCOc1ccccc1N1C(=O)NC(=O)C(CCc2ccncc2)(CCc2ccncc2)C1=O | 59% (inactive) | 24
11 | CC(=O)c1ccc2c(c1)C1C(Cl)C(Sc3ccccc3[N+](=O)[O-])CC1C(c1ccccc1[N+](=O)[O-])N2 (stereo not drawn) | 79% (active) | 38
12 | Cc1ccc2c(c1Cl)NC(C(=O)O)C1CC(Sc3ccccc3[N+](=O)[O-])C(Cl)C21 (stereo not drawn) | 0% (inactive) | –
13 | CC(=O)c1ccc2c(c1)C1C(Cl)C(Sc3ccccc3[N+](=O)[O-])CC1C(C(=O)O)N2 (stereo not drawn) | 0% (inactive) | –
14 | CCNCC1(c2ccc(OC)c(OC)c2)CCCC1 | 17% (inactive) | –
15 | CC(=O)c1ccc2c(c1)C1C(Cl)C(Sc3ccccc3[N+](=O)[O-])CC1C(c1ccccc1)N2 (stereo not drawn) | 69% (active) | –
16 | COc1ccc(C2(CN)CCCC2)cc1 | 21% (inactive) | –
17 | O=C(O)c1cccc2c1NC(C(=O)O)C1CC(Sc3ccccc3[N+](=O)[O-])C(Cl)C21 (stereo not drawn) | 0% (inactive) | 1
18 | Cc1ccc(S(=O)(=O)Cc2ccc(C(=O)N3CCC4(CC3)OCCO4)o2)cc1 | 31% (inactive) | 24
19 | CC1(C)CC(CCNCc2ccc3c(c2)OCO3)(Cc2ccccc2)CCO1 (stereo not drawn) | 0% (inactive) | –
20 | N=c1c[n+](CCc2ccc(O)cc2)[n-]o1 | 7% (inactive) | –
21 | COc1ccc(CC2NCCc3cc(OC)c(OC)cc32)cc1OC (stereo not drawn) | 7% (inactive) | –
